Molecules are shown by their SMILES. The source made the active and inactive calls. Rule for the calls: active = hit-call score of the fitted dose curve at least 0.9, where 1 is the maximum; inactive = score below 0.9.

Assay [1] in a line: APR_HepG2_CellCycleArrest_24hr: Apredica 24-hour HepG2 Assay for Cell Cycle Arrest (AID 2282905).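 Note: cell cycle arrest scored as ratio of 2N to 4N nuclear DNA content.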 To be noted: imaging, actives raise or lower the signal. In short, it runs like this: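 Compounds (0.39 to 200 uM, final DMSO 0.5% v/v) are applied to HepG2 cells for 24 hours; cells are then fixed, permeabilized and nuclei labeled with Hoechst 33342. Automated imaging measures DNA content, and activity is fitted in both directions against DMSO.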

Assay [2] can be described thus: APR_HepG2_NuclearSize_24hr: Apredica 24-hour HepG2 Assay for Nuclear Size (AID 2282907). Particulars: high-content imaging, actives raise or lower the signal. In short, it runs like this: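 Nuclear size is measured by fluorescence high-content imaging of Hoechst-labelled HepG2 nuclei after 24 hr of treatment (0.39–200 uM, 0.5% DMSO). Cells are fixed in 3.7% formaldehyde before staining, and DMSO serves as the baseline for bidirectional curve fitting.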

Assay [3] in a line: APR_HepG2_CellLoss_24hr: Apredica 24-hour HepG2 Assay for Cell Loss (AID 2282908).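 For AC50: fit in both directions so a hit may be cell loss or gain.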 To be noted: high-content imaging. In short, it runs like this: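 Nuclear count serves as the viability measure: treated cells are fixed, permeabilized and labelled with Hoechst 33342, and six images per well are analysed to identify valid nuclei. Doses span 0.39–200 uM, and activity in either direction is scored against DMSO.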

A short description of assay [4]: APR_HepG2_MicrotubuleCSK_24hr: Apredica 24-hour HepG2 Assay for Microtubule CSK Stabilty (AID 2282909). Particulars: HepG2 microtubule cytoskeleton imaging, actives raise or lower the signal. In short, it runs like this: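 Compounds were applied to HepG2 cells for 24 hours across 0.39–200 uM in duplicate, with final DMSO at 0.5% v/v. Fixed, permeabilized cells were labeled for alpha-tubulin and nuclei, and tubulin fluorescence was quantified by imaging, fitted bidirectionally against DMSO.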

Assay [5] can be described thus: APR_HepG2_MitoMembPot_24hr: Apredica 24-hour HepG2 Assay for Mitochondrial Membrane Potential (AID 2282911). To be noted: imaging, actives raise or lower the signal. Put shortly:
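Cells are dosed for 24 hr across 0.39 to 200 uM with solvent held at 0.5% DMSO. They are then stained with 250 nM MitoTracker Red CMXRos for 30 min, fixed in 3.7% formaldehyde and imaged.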

The nature of assay [6]: APR_HepG2_MitoMass_24hr: Apredica 24-hour HepG2 Assay for Mitochondrial Mass (AID 2282912). Particulars: high-content imaging, actives raise or lower the signal. Put shortly: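 After 24 hr of treatment at 0.39 to 200 uM, HepG2 cells take up 250 nM MitoTracker Red CMXRos for 30 min and are then fixed with 3.7% formaldehyde. Per-well images are quantified, and any change in either direction is scored against solvent.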

Assay [7] is described as follows: APR_HepG2_p53Act_24hr: Apredica 24-hour HepG2 Assay for p53 Activation (AID 2282913).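 Note: p53 protein immunofluorescence averaged per cell in HepG2 with Hoechst nuclei.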 To be noted: high-content imaging, actives raise or lower the signal. Put shortly: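 Human HepG2 liver cells; 24 hr cpd treatment, 0.39–200 uM, 0.5% DMSO final. Fixed in 3.7% formaldehyde, permeabilized with 0.5% Triton X-100, stained with anti-p53/Cy5 plus Hoechst 33342. Six images per well at 20x; gain or loss vs DMSO.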

Assay [8] can be described thus: APR_HepG2_CellCycleArrest_72hr: Apredica 72-hour HepG2 Assay for Cell Cycle Arrest (AID 2282914). Particulars: high-content imaging, actives raise or lower the signal. In short, it runs like this: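 Read-out is Hoechst-stained nuclear DNA content measured by automated fluorescence imaging (20x, six images per well), fitted in both directions relative to DMSO. Human HepG2 liver cells received 0.39–200 uM compound for 72 hr at 0.5% v/v DMSO.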

Assay [9] in a line: APR_HepG2_CellLoss_72hr: Apredica 72-hour HepG2 Assay for Cell Loss (AID 2282915). To be noted: high-content imaging. Put shortly: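 HepG2 cells exposed 72 h to compound at 0.39–200 uM (10 concentrations, duplicate) in 0.5% DMSO. Fixed with 3.7% formaldehyde and Hoechst 33342-stained. Imaged at 20x; nuclear count gives cell number, fitted bidirectionally versus DMSO.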
Assay [10] is described as follows: APR_HepG2_P-H2AX_72hr: Apredica 72-hour HepG2 Assay for H2AX Phosphorylation (AID 2282916).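 Note: phospho-histone H2A.x immunostain intensity per cell marking DNA damage.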 Particulars: imaging, actives raise or lower the signal. In short, it runs like this:
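Human hepatoma HepG2 cells are dosed across ten concentrations (0.39 to 200 uM, 0.5% v/v DMSO) and incubated 72 hr. Phospho-histone H2A.x is then detected by antibody staining alongside c-Jun and Hoechst, and quantified by automated fluorescence imaging.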

A short description of assay [11]: APR_HepG2_MicrotubuleCSK_72hr: Apredica 72-hour HepG2 Assay for Microtubule CSK Stabilty (AID 2282919). Particulars: HepG2 microtubule cytoskeleton, high-content imaging, actives raise or lower the signal. Put shortly:
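HepG2, 72 hr cmpd exposure, 0.39–200 uM (10 pts, duplicate), 0.5% DMSO. 3.7% formaldehyde fix, 0.5% Triton perm, anti-alpha-tubulin/Cy5 plus Hoechst. HCS fluorescence intensity; bidirectional fit vs DMSO baseline; taxol as positive control.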

A short description of assay [12]: APR_HepG2_P-H2AX_24hr: Apredica 24-hour HepG2 Assay for H2AX Phosphorylation (AID 2282920). Particulars: high-content imaging, actives raise or lower the signal. In short, it runs like this: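 HepG2, 24 hr, cpd 0.39–200 uM (10 conc, duplicate), DMSO 0.5% v/v final. Fix 3.7% formaldehyde, Triton X-100 permeabilize, anti-phospho-H2A.x 1:200 + Hoechst 2 ug/mL. Imaged, bidirectional fit vs DMSO.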

A short description of assay [13]: APR_HepG2_StressKinase_72hr: Apredica 72-hour HepG2 Assay for Stress Kinase (AID 2282921). To be noted: HepG2 stress kinase (phospho-c-Jun) imaging, actives raise or lower the signal. Put shortly:
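After a 72 h compound treatment spanning 0.39 to 200 uM, formaldehyde-fixed cells are labelled for phosphorylated c-Jun and nuclei, imaged by automated fluorescence microscopy, and activity is fitted in both directions relative to DMSO controls.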

A short description of assay [14]: APR_HepG2_StressKinase_24hr: Apredica 24-hour HepG2 Assay for Stress Kinase (AID 2282922). Particulars: HepG2 stress kinase (phospho-c-Jun) imaging, actives raise or lower the signal. In short, it runs like this: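 Read-out: phospho-c-Jun immunofluorescence (Cy3 secondary) quantified by high-content imaging at 20x, nuclei defined by Hoechst 33342. Human HepG2 liver cells dosed 24 hr, 0.39–200 uM, DMSO 0.5% v/v; gain or loss of signal fitted relative to DMSO.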

Assay [15] in a line: APR_HepG2_p53Act_72hr: Apredica 72-hour HepG2 Assay for p53 Activation (AID 2282923).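 Note: average cellular p53 protein immunofluorescence intensity in HepG2 cells.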 To be noted: high-content imaging, actives raise or lower the signal. Put shortly: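 Imaging-based endpoint: after 72 hr compound exposure (up to 200 uM, 0.5% DMSO), fixed and permeabilized monolayers were labelled with anti-p53 antibody and imaged; signal change in either direction was fitted relative to DMSO controls.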

Assay [16] can be described thus: APR_HepG2_MitoMass_72hr: Apredica 72-hour HepG2 Assay for Mitochondrial Mass (AID 2282924).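 Note: MitoTracker Red CMXRos stain intensity per cell imaged as mitochondrial mass.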 Particulars: high-content imaging, actives raise or lower the signal. Put shortly:
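Read-out: MitoTracker Red fluorescence intensity from automated imaging (20x, six fields per well) in human HepG2 liver cells. Dosing ran 72 hr, 0.39–200 uM, 0.5% DMSO; bidirectional curve fitting versus DMSO baseline.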

Assay [17] in a line: APR_HepG2_NuclearSize_72hr: Apredica 72-hour HepG2 Assay for Nuclear Size (AID 2282925). To be noted: high-content imaging, actives raise or lower the signal. In short, it runs like this: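 Read-out: nuclear diameter from Hoechst 33342 images (ArrayScan, 20x, six fields/well), via cell-cycle image analysis. HepG2 were dosed 0.39–200 uM for 72 hr in 0.5% DMSO. Bidirectional fit relative to DMSO.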

Assay [18] can be described thus: APR_HepG2_MitoticArrest_72hr: Apredica 72-hour HepG2 Assay for Mitotic Arrest (AID 2282918). Particulars: high-content imaging, actives raise or lower the signal. Put shortly: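 Read-out is phospho-histone H3 immunofluorescence with Hoechst nuclear segmentation, imaged at 20x. Human HepG2 liver cells received ten concentrations (0.39–200 uM, final DMSO 0.5% v/v) for 72 hr before fixation. Gain or loss of signal was fitted relative to DMSO.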

On to `O=C(OC[C@H]1O[C@@H](OC(=O)c2cc(O)c(O)c(OC(=O)c3cc(O)c(O)c(O)c3)c2)[C@H](OC(=O)c2cc(O)c(O)c(OC(=O)c3cc(O)c(O)c(O)c3)c2)[C@@H](OC(=O)c2cc(O)c(O)c(OC(=O)c3cc(O)c(O)c(O)c3)c2)[C@@H]1OC(=O)c1cc(O)c(O)c(OC(=O)c2cc(O)c(O)c(O)c2)c1)c1cc(O)c(O)c(OC(=O)c2cc(O)c(O)c(O)c2)c1`, for which the result in assay [1], in [2], in assay [3], in assay [4], in assay [8] and in assay [10] was inactive. In addition, the result in [11], in assay [12], in assay [13] and in [14] was inactive. Further, the AC50 in [5] was 26.4 µM (active); in assay [6], 23.9 µM (active); in assay [7], 20.8 µM (active); in [9] it was 21.4 µM (active); in [15] it was 23.2 µM (active); in assay [16] it was 14.5 µM (active). Further, in assay [17], the AC50 is 18.7 µM (active).

Regarding `CCOC(=O)CC(CC(=O)OCC)(OC(C)=O)C(=O)OCC`, the molecule was classed as inactive in [1], in assay [2], in assay [3], in assay [4], in assay [5] and in assay [6]. In addition, the result in [7], in [10], in assay [18], in [11], in [12] and in assay [13] was inactive. The molecule was classed as inactive in [14], in assay [15], in [16] and in assay [17]. Moreover, the AC50 in assay [8] is 82.1 µM (active); in assay [9] it was 45.8 µM (active).

Take `CCCCCCCCCCCCCCCO`: the AC50 is 107 µM (active) in [1], 110 µM (active) in assay [8], 93.8 µM (active) in assay [9] and 95.6 µM (active) in assay [18]. In addition, the outcome in assay [2], in assay [3], in assay [4], in [5], in assay [6] and in assay [7] was inactive. Also, the result in assay [10], in [11], in assay [12], in assay [13], in assay [14] and in [15] was inactive. Further, the molecule was called inactive in [16].

On to `CCC(C)(C)C(=O)O[C@H]1C[C@@H](C)C=C2C=C[C@H](C)[C@H](CC[C@@H]3C[C@@H](O)CC(=O)O3)[C@H]21`, for which the AC50 in assay [1] was 2.85 µM (active); in [3] it was 123 µM (active); in [5], 105 µM (active); in [6], 3.97 µM (active); in assay [7] it was 89.3 µM (active); in [10] it was 58.8 µM (active). The AC50 is 73.8 µM (active) in assay [12]; 100 µM (active) in [13]; 115 µM (active) in [14]; 29.6 µM (active) in [15]; 0.559 µM (active) in assay [16]. The outcome in assay [2], in [4], in [8], in [11] and in assay [17] was inactive.

One may read the AC50 as the concentration at which the activity in the assay is half-maximal.

The values above are taken from PubChem BioAssay (EPA / NIEHS).
